Where a name gives a salt, the structure may show the parent alone.
Assays:
Settings in all cases: incubation time: 27 h, anaerobic, 37 °C;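 for the amine columns active = adjusted P below 0.05 in both replicates with a change the same way and a mean fold change under 0.8 or over 1.25; inactive = the rest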
[1] = system: Clostridium sporogenes DSM 1664; experiment: growth (OD595) fold change vs plate DMSO controls (fold change (ratio)); higher = more growth
How it was run: (§1)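 Growth is expressed as the fold change relative to the median of the DMSO control wells on each plate. Cultures in mGAM were grown anaerobically in 96-well plates for 27 h at 37 °C, shaken, and read at 595 nm. Readings were blank-subtracted, corrected for compound background with 20 µM compound solutions in water, and converted to OD with a calibration factor of 5. Fold changes above 1.5 were set to NA, and each value is the mean of 2 biological replicates.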

[2] = system: Escherichia coli IAI1; experiment: as above
How it was run: as §1

[3] = system: Klebsiella aerogenes DSM 30053; experiment: as above
How it was run: as §1

[4] = system: Ruminococcus gnavus DSM 108212; experiment: as above
How it was run: as §1

[5] = system: Klebsiella aerogenes DSM 30053; experiment: fold change of Histamine concentration vs plate DMSO controls (fold change (ratio)); higher = more amine produced, active = hit call of the paper (significant change in both replicates, either direction)
How it was run: (§2)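 Using LC–triple-quadrupole MS with dynamic MRM, amines were quantified against external calibration curves and corrected for drift within each batch. Samples were whole anaerobic mGAM cultures of four gut strains, grown 27 h at 37 °C from OD 0.1 before 1:1 dilution, extracted with cold acetonitrile/methanol containing 0.1% formic acid and centrifuged. Compounds were present at 20 µM final (sweeteners at 50 µM final). The numbers are fold changes versus plate DMSO controls, each the mean of 2 biological replicates.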

[6] = system: Clostridium sporogenes DSM 1664; experiment: fold change of Tryptamine concentration vs plate DMSO controls (fold change (ratio)); higher = more amine produced, active = hit call of the paper (significant change in both replicates, either direction)
How it was run: as §2

[7] = system: Ruminococcus gnavus DSM 108212; experiment: as above
How it was run: as §2

[8] = system: Escherichia coli IAI1; experiment: fold change of Putrescine concentration vs plate DMSO controls (fold change (ratio)); higher = more amine produced, active = hit call of the paper (significant change in both replicates, either direction)
How it was run: as §2

[9] = system: Klebsiella aerogenes DSM 30053; experiment: as above
How it was run: as §2

[10] = system: Escherichia coli IAI1; experiment: fold change of Cadaverine concentration vs plate DMSO controls (fold change (ratio)); higher = more amine produced, active = hit call of the paper (significant change in both replicates, either direction)
How it was run: as §2

[11] = system: Klebsiella aerogenes DSM 30053; experiment: as above
How it was run: as §2

[12] = system: Ruminococcus gnavus DSM 108212; experiment: fold change of 2-Phenylethylamine concentration vs plate DMSO controls (fold change (ratio)); higher = more amine produced, active = hit call of the paper (significant change in both replicates, either direction)
How it was run: as §2

SMILES | growth [1] | growth [2] | growth [3] | growth [4] | fold change of Histamine concentration [5] | fold change of Tryptamine concentration [6] | fold change of Tryptamine concentration [7] | fold change of Putrescine concentration [8] | fold change of Putrescine concentration [9] | fold change of Cadaverine concentration [10] | fold change of Cadaverine concentration [11] | fold change of 2-Phenylethylamine concentration [12]
CCCC1O[C@@H]2C[C@H]3[C@@H]4CCC5=CC(=O)C=C[C@]5(C)[C@H]4[C@@H](O)C[C@]3(C)[C@]2(C(=O)CO)O1 (stereo not given in full) [Budesonide] (20 µM) | 1.13 | 0.993 | 0.997 | 1.08 | 1.06 (inactive) | 0.934 (inactive) | 0.998 (inactive) | 1.02 (inactive) | 1.01 (inactive) | 1.02 (inactive) | 0.994 (inactive) | 0.984 (inactive)
CC1c2cccc(O)c2C(O)=C2C(=O)C3(O)C(O)=C(C(N)=O)C(=O)C(N(C)C)C3C(O)C21 (stereo not given) [Doxycycline hydrochloride] (20 µM) | 0.0027 | 0.0209 | 0.241 | 0.613 | 0.459 (inactive) | 0.0313 (active) | 0.225 (active) | 0.219 (active) | 0.659 (active) | 0.412 (active) | 0.724 (active) | 0.288 (active)
O=C(O)COC(=O)Cc1ccccc1Nc1c(Cl)cccc1Cl [Aceclofenac] (20 µM) | 1.1 | 1.11 | 1.14 | 0.993 | 0.97 (inactive) | 0.959 (inactive) | 0.984 (inactive) | 1.08 (inactive) | 1.01 (inactive) | 0.962 (inactive) | 1.01 (inactive) | 1.05 (inactive)
C[C@H](CCc1ccccc1)NC[C@H](O)c1ccc(O)c(C(N)=O)c1 [Dilevalol] (20 µM) | 1.02 | 0.978 | 1.11 | 1.1 | 0.929 (inactive) | 1.04 (inactive) | 0.98 (inactive) | 1.02 (inactive) | 1.01 (inactive) | 0.974 (inactive) | 1.01 (inactive) | 1.01 (inactive)
CC(C)c1cc2c(cc1S(=O)(=O)O)[C@@]1(C)CCC[C@@](C)(C(=O)O)[C@@H]1CC2 [Ecabet sodium] (20 µM) | 1.16 | 1 | 1.01 | 0.982 | 0.974 (inactive) | 0.972 (inactive) | 1.01 (inactive) | 0.955 (inactive) | 1 (inactive) | 1.01 (inactive) | 0.991 (inactive) | 0.995 (inactive)
CCNC(=O)CCC/C=C\C[C@@H]1[C@@H](/C=C/[C@@H](O)CCc2ccccc2)[C@H](O)C[C@@H]1O [Bimatoprost] (20 µM) | 1.07 | 1.06 | 1.02 | 1 | 1.05 (inactive) | 1.02 (inactive) | 0.954 (inactive) | 1.02 (inactive) | 1.03 (inactive) | 1.04 (inactive) | 0.997 (inactive) | 0.919 (inactive)
Cc1ccsc1C(=CCCN1CCC[C@@H](C(=O)O)C1)c1sccc1C [Tiagabine hydrochloride] (20 µM) | 1.03 | 0.984 | 1.05 | 1.01 | 0.968 (inactive) | 0.999 (inactive) | 0.971 (inactive) | 1.03 (inactive) | 1.02 (inactive) | 1.01 (inactive) | 1.01 (inactive) | 0.927 (inactive)
C#C[C@]1(O)CC[C@H]2[C@@H]3CCC4=CC(=O)CC[C@@H]4[C@H]3CC[C@@]21CC [(D-) Norgestrel] (20 µM) | 1.06 | 0.994 | 1.02 | 0.996 | 1.05 (inactive) | 1.01 (inactive) | 1.01 (inactive) | 0.982 (inactive) | 0.998 (inactive) | 1.03 (inactive) | 0.985 (inactive) | 0.978 (inactive)
CC(=O)OCC(=O)[C@@]1(O)CC[C@H]2[C@@H]3CCC4=CC(=O)C=C[C@]4(C)[C@@]3(F)[C@@H](O)C[C@@]21C [Isoflupredone acetate] (20 µM) | 0.985 | 1.02 | 0.983 | 1 | 1.09 (inactive) | 1.03 (inactive) | 1.1 (inactive) | 1 (inactive) | 1.03 (inactive) | 0.988 (inactive) | 1.11 (inactive) | 1.22 (inactive)
CN(C)c1cc(NC(=O)CNC(C)(C)C)c(O)c2c1C[C@H]1C[C@H]3[C@H](N(C)C)C(=O)C(C(N)=O)=C(O)[C@@]3(O)C(=O)C1=C2O [Tigecycline] (20 µM) | 0.926 | 1.12 | 1.18 | 1.19 | 0.865 (inactive) | 0.964 (inactive) | 1.08 (inactive) | 1.08 (inactive) | 0.991 (inactive) | 0.967 (inactive) | 1.03 (inactive) | 1.13 (inactive)
CCOC(=O)Nc1ccc(NCc2ccc(F)cc2)nc1N [Flupirtine] (20 µM) | 1.18 | 0.973 | 1.04 | 0.999 | 0.95 (inactive) | 0.95 (inactive) | 1.01 (inactive) | 1.03 (inactive) | 0.993 (inactive) | 1.01 (inactive) | 0.999 (inactive) | 1.03 (inactive)
COc1ccc(-c2noc(CC(=O)O)c2-c2ccc(OC)cc2)cc1 [Mofezolac] (20 µM) | 0.876 | 1.01 | 1 | 1.21 | 1.05 (inactive) | 0.988 (inactive) | 0.979 (inactive) | 1.03 (inactive) | 1 (inactive) | 0.987 (inactive) | 0.993 (inactive) | 0.96 (inactive)
CCCOc1ccccc1-c1nc2[nH]nnc2c(=O)[nH]1 [Zaprinast] (20 µM) | 1.03 | 0.972 | 1 | 1.2 | 0.988 (inactive) | 1.01 (inactive) | 1.01 (inactive) | 0.969 (inactive) | 1 (inactive) | 0.974 (inactive) | 1 (inactive) | 1.06 (inactive)
C[C@]12CC[C@@H]3c4ccc(O)cc4CC[C@H]3[C@@H]1C[C@@H](O)[C@@H]2O [Estriol] (20 µM) | 1.12 | 0.963 | 1.17 | 1.15 | 0.888 (inactive) | 1.01 (inactive) | 0.936 (inactive) | 0.991 (inactive) | 0.993 (inactive) | 1.02 (inactive) | 1.02 (inactive) | 0.884 (inactive)
CCCCN1CCCCC1C(=O)Nc1c(C)cccc1C (stereo not given) [Bupivacaine hydrochloride] (20 µM) | 1.13 | 1.07 | 1 | 0.881 | 0.967 (inactive) | 1.02 (inactive) | 1.01 (inactive) | 1.02 (inactive) | 0.995 (inactive) | 1.01 (inactive) | 1 (inactive) | 1.02 (inactive)
Cc1cc(NS(=O)(=O)c2ccc(N)cc2)no1 [Sulfamethoxazole] (20 µM) | 1.01 | 1.11 | 1.06 | 0.913 | 1.12 (inactive) | 0.999 (inactive) | 1.01 (inactive) | 1.13 (inactive) | 1.03 (inactive) | 0.911 (inactive) | 1 (inactive) | 0.978 (inactive)
CCN1C(=O)NC(c2ccccc2)C1=O (stereo not given) [Ethotoin] (20 µM) | 0.983 | 0.999 | 0.982 | 1.14 | 1.06 (inactive) | 0.942 (inactive) | 0.879 (inactive) | 0.991 (inactive) | 0.991 (inactive) | 0.999 (inactive) | 0.981 (inactive) | 0.855 (inactive)
CN(C)c1ccc2nc3ccc(=[N+](C)C)cc-3sc2c1 [Methylene blue] (20 µM) | 0.774 | 0.466 | 0.42 | 0.00745 | 0.942 (inactive) | 0.998 (inactive) | 1.02 (inactive) | 0.965 (inactive) | 0.928 (inactive) | 0.941 (inactive) | 0.989 (inactive) | 1.09 (inactive)
O=C(CCCl)NCc1ccccc1 [Beclamide] (20 µM) | 1.18 | 1.02 | 1 | 1.07 | 1.03 (inactive) | 1.02 (inactive) | 1.02 (inactive) | 1.01 (inactive) | 1.01 (inactive) | 1.04 (inactive) | 0.996 (inactive) | 1.03 (inactive)
CCC(C)(C)c1ccc(CC(C)CN2C[C@@H](C)O[C@@H](C)C2)cc1 (stereo not given in full) [Amorolfine hydrochloride] (20 µM) | 1.07 | 0.995 | 1.01 | 0.849 | 1.01 (inactive) | 0.989 (inactive) | 0.868 (inactive) | 1.03 (inactive) | 1 (inactive) | 1.02 (inactive) | 0.997 (inactive) | 0.88 (inactive)
Cc1cc(C(C)(C)C)cc(C)c1CC1=NCCN1 [Xylometazoline hydrochloride] (20 µM) | 0.986 | 1.01 | 1.01 | 1.1 | 0.982 (inactive) | 1.01 (inactive) | 1.01 (inactive) | 0.986 (inactive) | 0.966 (inactive) | 0.968 (inactive) | 1 (inactive) | 0.998 (inactive)
CCN1CCCC1CNC(=O)c1cc(S(N)(=O)=O)ccc1OC (stereo not given) [Sulpiride] (20 µM) | 0.968 | 1 | 0.981 | 1.18 | 1.05 (inactive) | 0.949 (inactive) | 1.03 (inactive) | 0.997 (inactive) | 1.02 (inactive) | 1.03 (inactive) | 0.991 (inactive) | 1.06 (inactive)
CC(C)Oc1ccc2c(=O)c(-c3ccccc3)coc2c1 [Ipriflavone] (20 µM) | 0.986 | 1.01 | 0.992 | 1.03 | 1 (inactive) | 1.01 (inactive) | 1.04 (inactive) | 0.98 (inactive) | 1.02 (inactive) | 1.04 (inactive) | 0.989 (inactive) | 1.02 (inactive)
C#C[C@]1(OC(C)=O)CC[C@H]2[C@@H]3CCC4=C[C@@H](OC(C)=O)CC[C@@H]4[C@H]3CC[C@@]21C [Ethynodiol diacetate] (20 µM) | 0.766 | 0.814 | 1.02 | 1.14 | 0.897 (inactive) | 0.966 (inactive) | 1.01 (inactive) | 0.894 (inactive) | 1 (inactive) | 1.09 (inactive) | 1.02 (inactive) | 1.02 (inactive)
CC1(C)S[C@@H]2[C@H](NC(=O)[C@H](N)c3ccccc3)C(=O)N2[C@H]1C(=O)O [Ampicillin sodium salt] (20 µM) | 0.00123 | 0.943 | 0.726 | 0.0281 | 1.2 (inactive) | 0.0126 (active) | 0.0802 (active) | 0.981 (inactive) | 1.02 (inactive) | 1.23 (inactive) | 1.18 (inactive) | 0.0719 (active)
